Experimental data taken from the OligoGym collection.
Note: reference of the scale not given here.

What follows are sequences tested against ADRB1 (assay: pooled miR-30 sensor sort-seq; sequence = guide strand). Conditions: shRNA.
For TTGGTGACGAAGTCGCAGCACT, the sensor-assay potency score (higher = more potent) was -0.788. With TTGAAGAAGACGAAGAGGCGGT the sensor-assay potency score (higher = more potent) was 0.771. TGTCCACTGCTGAGACAGCGGC showed a sensor-assay potency score (higher = more potent) of -1.28. TCGAGTCGCTGTCCGCCGCCGC showed a sensor-assay potency score (higher = more potent) of -1.38. TAGAAGGAGACTACGGACGAGG showed a sensor-assay potency score (higher = more potent) of -0.754. With TCTTCTTCACCTGCTTCTGGGC the sensor-assay potency score (higher = more potent) was -0.965. Sequence TTGGGGTCGTTGTAGCAGCGGC has a sensor-assay potency score (higher = more potent) of -1.11. For TTGGTGAGCGTCTGCAGCCGCG, the sensor-assay potency score (higher = more potent) was -1.38. Work on ACACACAGGGTCTCGATGCTGG yielded a sensor-assay potency score (higher = more potent) of -0.4. For TTGAGCGCCTTCTGCTCGCGCA, the sensor-assay potency score (higher = more potent) was -1.01. GACATCGTCGTCGTCGTCGTCC was tested, and the sensor-assay potency score (higher = more potent) was -1.45. AAGAAGGAGCCGTACTCCCAGC gave a sensor-assay potency score (higher = more potent) of -1.16. In the case of TCGTCGTCGTCGTCGTCCGAGG, the sensor-assay potency score (higher = more potent) is reported as -1.7. ACGCACAGCACGTCCACTGAGG was tested, and the sensor-assay potency score (higher = more potent) was -1.84. TCCACTGAGGTCCACAGCTCGC showed a sensor-assay potency score (higher = more potent) of -1.74. With ACGAAGTCGCAGCACTTGGGGT the sensor-assay potency score (higher = more potent) was -1.34. Sequence ACTGAGGTCCACAGCTCGCAGA has a sensor-assay potency score (higher = more potent) of -1.49. In the case of TTGCGGAAGTCGGGGCTGCGGC, the sensor-assay potency score (higher = more potent) is reported as -1.38. For ATGAGCAGCACGATGAGCGCCA, the sensor-assay potency score (higher = more potent) was -0.267. Sequence TGTCGATCTTCTTCACCTGCTT has a sensor-assay potency score (higher = more potent) of 0.319. TCGCTGTCCGCCGCCGCCCCGC gave a sensor-assay potency score (higher = more potent) of -1.6.
